In PubChem BioAssay AID743293 (Broad Institute, 2014):
Potency and affinity values are given separately. Activity calls are given as the source filed them.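 The calls were made as follows: active = compounds lowering fluorescence with a fitted half-maximal concentration at or below a set limit tied to top dose; inconclusive = flat curve with 30 to 70% inhibition, or poor fit; inactive = the rest.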

The compounds below were run against Caspase-9 (Homo sapiens) (UniProt P55211) (assay: caspase-9 enzyme inhibition, dose response, selectivity assay for caspase-6 inhibitor project, biochemical, fluorescence, plate reader, cherry-picked samples (AID 743293)). Conditions: purified caspase-9, Z-LEHD-R110 cleavage fluorescence; series mostly up to 35 µM; activity change, negative = inhibition: at the top concentration.
Caspase-9 (Homo sapiens), sequence (P55211 whole entry, looked up): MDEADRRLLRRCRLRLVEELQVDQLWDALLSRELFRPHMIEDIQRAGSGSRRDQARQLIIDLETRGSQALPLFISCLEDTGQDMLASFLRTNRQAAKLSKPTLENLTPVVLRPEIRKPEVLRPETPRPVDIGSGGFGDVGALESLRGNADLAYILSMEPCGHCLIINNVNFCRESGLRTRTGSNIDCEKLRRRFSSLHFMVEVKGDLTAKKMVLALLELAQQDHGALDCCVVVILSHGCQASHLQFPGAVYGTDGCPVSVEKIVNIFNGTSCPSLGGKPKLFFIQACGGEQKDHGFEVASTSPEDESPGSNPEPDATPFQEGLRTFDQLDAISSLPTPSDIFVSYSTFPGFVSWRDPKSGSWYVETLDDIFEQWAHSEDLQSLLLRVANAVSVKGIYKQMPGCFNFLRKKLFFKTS

Activity change, negative = inhibition, inactive:
O=C(O)CCc1ccc(-c2ccc(Br)cc2)n1CC(=O)O -0.071%
O=c1cc2c(=O)oc3cc(O)c(O)oc3c2c(O)c1O -13.2%
CNS(=O)(=O)c1cccc(C(=O)OCC(=O)N2c3ccccc3NC(=O)C2(C)C)c1 10.5%
O=C(O)/C(=C\c1ccc(Cl)c([N+](=O)[O-])c1)c1ccc(S(=O)(=O)N2CCCC2)s1 8.03%
O=C(CCO)c1ccc(O)cc1 12.8%
CCN(CC)CCCC(C)n1c2nc(=O)[nH]c(=O)c-2nc2cc(Cl)ccc21 (centres undefined) 213% [at 11 µM]
COc1cc(C)c2c(c1C=O)Oc1c(c(C)c(O)c3c1C(O)OC3=O)OC2=O (centres undefined) -7.48%
CN(CC(=O)Nc1ccccc1Cl)C(=O)COC(=O)c1ccc([N+](=O)[O-])s1 -8.48%
CCCSC1=N/C(=C\c2ccc([N+](=O)[O-])o2)C(=O)S1 1.27%
CCOC(=O)[C@H](Cc1c[nH]c2ccccc12)NC(=O)CN=[N+]=[N-] 14.2%
COc1cc(-c2ccc(Nc3ccccc3C(=O)O)c(OC)c2)ccc1Nc1ccccc1C(=O)O 0.463%
Cc1[nH]nc(S(=O)CC(=O)O)c1[N+](=O)[O-] (centres undefined) 6.6%
CN(CC(=O)Nc1c(Cl)cccc1Cl)C(=O)c1cccc(-n2cccc2)c1 12.2%
Cc1oc2c(cc(NS(=O)(=O)c3ccc(C(C)C)cc3)c3ccccc32)c1C(=O)O 14.4%
O=c1c(O)cccc2cc(O)c(O)c(O)c12 -7.42%
COc1ccc(C(=O)OCC(=O)Nc2ncc([N+](=O)[O-])s2)cc1OC -3.4%
CCCCN(C(=O)c1cccc(-n2cccc2)c1)c1c(N)n(Cc2ccccc2)c(=O)[nH]c1=O 16.8%
O=C(O)C1CCCCC1C(=O)Nc1cccc(Br)c1 (centres undefined) 14%
[O-][n+]1onc2c1CCc1c-2nn(-c2ccccc2Cl)[n+]1[O-] 1.99%
Oc1cc(O)cc(C=Cc2ccc(O)c(O)c2)c1 -0.042%
O=C(Nc1ccc2nc3n(c(=O)c2c1)CCCCC3)c1c(F)ccc([N+](=O)[O-])c1F 10.9%
Oc1cc2c(cc1O)[C@H]1c3ccc(O)c(O)c3OC[C@@]1(O)C2 -2.83%
COCCn1c2nc(=O)n(-c3ccccc3)c(=O)c-2nc2ccccc21 189%
CC(CNc1ccccc1O)C(=O)O (centres undefined) -4.67%
O=C(c1cccc(-n2cccc2)c1)N1CCN(S(=O)(=O)c2ccccc2)CC1 0.468%
CCOc1ccc2nc3cc(NCc4ccc(OC)cc4)ccc3c(N)c2c1 -6.35%
Cc1ccc(NC(=O)CN(C)C(=O)c2cccc(-n3cccc3)c2)cc1 2.92%
O=C(COC(=O)c1ccccc1)Nc1ncc([N+](=O)[O-])s1 -6.14%
O=C(Nc1ccc(S(=O)(=O)Nc2cnc3ccccc3n2)cc1)c1ccc(Cl)c([N+](=O)[O-])c1 2.21%
